± gives the standard deviation of the averaged measurements.
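Also: TDF denotes transformed human dermal fibroblasts of mesenchymal origin.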

In this experiment the test system is TDF. Put plainly: cell number relative to DMSO (% of DMSO); higher = more cells (less growth inhibition / toxicity). The note with it: concentration: 10 µM; 24 h. A digest of the protocol: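 Cell number or H1.0 nuclear intensity appears as percent of the plate control, based on the median of replicates. Measurements came from HCC1569 and TDF cells exposed in triplicate to compounds at 10 µM for 24 h at 37 °C, then imaged in six fields per well at ×10. Positional effects were smoothed out of HCC1569 values.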
The molecule `COc1ccc(-c2cc(=O)c3c(O)c(OC)c(OC)cc3o2)cc1O` returned a cell number of 80.2.
The same measure for `OC(Cn1cncn1)(Cn1cncn1)c1ccc(F)cc1F` [Fluconazole]: 100; for `CC(N)C1CCC(C(=O)Nc2ccncc2)CC1.Cl.Cl` (stereo not given): 106.
As to `COc1ccc(CNC(=O)c2sc3nc(C)cc(C)c3c2N)cc1`, the cell number turned out to be 102.
`CS(=O)(=O)N1CCN(Cc2cc3nc(-c4cccc5[nH]ncc45)nc(N4CCOCC4)c3s2)CC1` showed a cell number of 77.8.
In turn, `CCCCCC=CCC=CCC=CCC=CCCCC(=O)OC(CO)COC(=O)CCCCCCCCCCCCCCCCC` (stereo not given) [1-Stearoyl-2-arachidonoyl-glycerol] registered a cell number of 104.
To `CCC1(O)CC2CN(CCc3c([nH]c4ccccc34)C(C(=O)OC)(c3cc4c(cc3OC)N(C)C3C(O)(C(N)=O)C(O)C5(CC)C=CCN6CCC43C65)C2)C1.O=S(=O)(O)O` (stereo not given) [Vindesine sulfate] belongs 8.86; to `CSc1nc2ccc3nc(NC(=O)C(c4ccccc4)c4ccccc4)sc3c2s1`, 121.
With `N#Cc1c(-c2ccccc2)cc(-c2cc(Br)ccc2O)[nH]c1=O` [PIM1 Kinase Inhibitor II], the cell number was determined as 105.
`C=CCn1c(=O)c2c(nc(-c3ccc(S(=O)(=O)O)cc3)n2C)n(C)c1=O` [1-Allyl-3,7-dimethyl-8-p-sulfophenylxanthine] came in with a cell number of 108.
For `CCCCCC(O)C=CC1C(O)CC(O)C1CC=CCCCC(=O)O` (stereo not given) [Prostaglandin F2a], the cell number came to 107.
Molecule `CCCCCC=CCC=CCC=CCC=CCCCC(=O)OC(COCCCCCCCCCCCCCCCC)COP(=O)([O-])OCC[N+](C)(C)C` (stereo not given) [Arachidonyl-PAF] came in with a cell number of 100.
Consider `COc1cccc2c1C1CN(CCCCn3c(=O)[nH]c4c(sc5ncc(-c6ccccc6)nc54)c3=O)CC1CO2.Cl` (stereo not given) [Fiduxosin hydrochloride], for which the cell number came to 103.
The same measure for `Nc1nc(OCc2ccccc2)c2[nH]cnc2n1` [O6-benzylguanine]: 96.6; for `CC1CC2C(C(O)CC3(C)C2CCC3(O)C(=O)CO)C2(C)C=CC(=O)C=C12` (stereo not given) [Methylprednisolone]: 102.
`CN1C(C(=O)Nc2ccccn2)=C(O)c2ccccc2S1(=O)=O` [Piroxicam] gave a cell number of 107 ± 3.5.
In turn, `CCOc1cc2ncnc(Nc3cccc(Br)c3)c2cc1OCC` [Compound 56] gave a cell number of 94.
Turning to `CCOC(=O)c1cnc2c(cnn2CC)c1NN=C(C)C` [Etazolate], the cell number came out at 108.
Regarding `CC(=O)SCC(Cc1ccccc1)C(=O)NCC(=O)OCc1ccccc1` (stereo not given) [Racecadotril], the cell number was found to be 117.
For the molecule `C[C@H](C#Cc1ccc(Cc2ccc(F)cc2)s1)N(O)C(N)=O`, the cell number was 92.
To `O=C(O)CNC(=O)C(=O)O` [2-(carboxymethylamino)-2-oxoacetic acid] belongs 92.4; to `COc1cc2ncnc(Sc3nnc(C)s3)c2cc1OC`, 67.7.
Turning to `CCN1CCCC1CNC(=O)c1cc(S(N)(=O)=O)ccc1OC` [(S)-(-)-Sulpiride], the cell number worked out at 98.1.
`Cl.O=S(=O)(c1cccc2cnccc12)N1CCCNCC1`: the cell number turned out to be 93.8.
On to `CC(C)NCC(O)COc1ccc(CCOCC2CC2)cc1.Cl` (stereo not given) [Betaxolol.HCl], for which the cell number is 98.
Turning to `CC(C)(C)C1(O)CCN2CC3c4ccccc4CCc4cccc(c43)C2C1.Cl` (racemic), the cell number was found to be 111.
With `COc1ccc2c(c1)c(CC(=O)N1CCOCC1)c(C)n2C(=O)c1ccc(Cl)cc1` [Indomethacin morpholinylamide], the cell number stood at 100.
To `Cl.c1ccc(C2CN3CCSC3=N2)cc1` (stereo not given) [Tetramisole hydrochloride] belongs 114; to `CC12CC3CC(C)(C1)CC(N)(C3)C2.Cl` [Memantine hydrochloride], 96; to `CCCCCC(CC(=O)NO)C(=O)NC(C(=O)N1CCCC1CO)C(C)C` (stereo not given) [Actinonin], 89.
The molecule `CN(C)c1ccnc2sc3c(=O)n(N4CCCCCC4)cnc3c12` showed a cell number of 103.
With `c1ccc2c(Cc3c[nH]c4ccccc34)c[nH]c2c1` [Diindolylmethane], the cell number was 97.9 ± 2.8.
With `COc1cc2ncn(-c3cc(OCc4ccc(S(C)(=O)=O)cc4)c(C(N)=O)s3)c2cc1OC` [Polo-like Kinase Inhibitor I], the cell number came to 96.2.
`Cc1cc2c(OCC(CNC(C)(C)C)OC(=O)c3ccccc3)cccc2[nH]1` (stereo not given) [Bopindolol]: the cell number is 89.5.
The same measure for `C1CCC(C(CC2CCCCN2)C2CCCCC2)CC1.O=C(O)C=CC(=O)O` (stereo not given): 5.25.
To `CCCCCOC(=O)Nc1nc(=O)n(C2OC(C)C(O)C2O)cc1F` (stereo not given) [Capecitabine] belongs 98.9; to `CCC=CCC=CCC=CCC=CCC=CCCC(=O)OC(COCCCCCCCCCCCCCCCC)COP(=O)([O-])OCC[N+](C)(C)C` (stereo not given), 107; to `OCC1=CC(O)C2C=COC(OC3OC(CO)C(O)C(O)C3O)C12` (stereo not given) [Aucubin], 107.
The molecule `O=[NH+]C=C1C=CN(CN2C=CC(=C[NH+]=O)C=C2)C=C1.[Br-].[Br-]` [1,1'-methylenebis(4-(nitrosomethyl)pyridinium) bromide] registered a cell number of 99.
On to `CC(C)NCC(O)COc1cccc2ccccc12.Cl` (racemic), for which the cell number came out at 91.5.

The values above are taken from the supplement of paper PMC7156485.
